# According to the antibiotic and cytotoxicity screens of Wong et al. (2023):
# In all, about 39,000 compounds went through this assay and about 1,500 (3.8%) were called active. Shown is part of a subset that was picked to be rich in actives.
# Test system: HSkMC (human skeletal muscle cells)
# Test: cytotoxicity call (relative viability < 0.9)
# Conditions: 10 µM
row,Structure (SMILES),cytotoxicity call
1,C[C@H]1CN([C@@H](C)CO)C(=O)c2cc(NC(=O)Cc3cn(C)c4ccccc34)ccc2O[C@H]1CN(C)Cc1ccc(Cl)c(Cl)c1,inactive
2,C[C@@H]1CN([C@H](C)CO)C(=O)Cc2cc(NS(=O)(=O)c3ccc(F)cc3)ccc2O[C@H]1CN(C)Cc1ccc(Cl)c(Cl)c1,inactive
3,O=C(O)CC(O)(CC(=O)O)C(=O)O.[LiH].[LiH].[LiH],inactive
4,C=CC(=O)N[C@H]1CCCN(CC)C1,inactive
5,CCCNC(=O)C[C@H]1CC[C@H]2[C@@H](COc3ccc(NC(=O)Nc4ccc(C#N)cc4)cc3C(=O)N2C)O1,inactive
6,C[C@H]1CN([C@@H](C)CO)C(=O)Cc2cc(NC(=O)Cc3ccccc3)ccc2O[C@@H]1CN(C)Cc1ccc(Cl)c(Cl)c1,inactive
7,Cc1ccc(S(=O)(=O)N(C)C[C@H]2Oc3ccc(NC(=O)Nc4ccc(C(F)(F)F)cc4)cc3CC(=O)N([C@H](C)CO)C[C@@H]2C)cc1,active
8,C[C@@H]1CCCCO[C@H](CN(C)Cc2ccc3c(c2)OCO3)[C@@H](C)CN([C@H](C)CO)C(=O)c2cc(NC(=O)Nc3ccc(C(F)(F)F)cc3)ccc2O1,active
9,C[C@H](CO)N1C[C@H](C)[C@H](CN(C)Cc2ccc(C(F)(F)F)cc2)Oc2ccc(NC(=O)C3CCCCC3)cc2C1=O,inactive
10,C[C@@H]1CCCCO[C@H](CN(C)CC2CC2)[C@H](C)CN([C@@H](C)CO)C(=O)c2cc(NC(=O)Nc3ccc(C(F)(F)F)cc3)ccc2O1,active
11,Cc1ccc(S(=O)(=O)Nc2ccc3c(c2)C(=O)N([C@@H](C)CO)C[C@H](C)[C@H](CN(C)C(=O)Nc2ccccc2)OCCCC[C@@H](C)O3)cc1,inactive
12,O=C(NCC1CC1)c1cc2c(c(-c3cccc(-c4ccccc4F)c3)n1)[C@@H](CCO)N(C(=O)CC1CC1)C2,inactive
13,C[C@@H]1CN([C@@H](C)CO)C(=O)Cc2cc(NC(=O)CCCCCC(=O)Nc3ccccc3N)ccc2O[C@H]1CN(C)Cc1ccccc1,inactive
14,COc1cccc(S(=O)(=O)N[C@H]2CC[C@@H](CCn3cc(-c4ccccc4OC)nn3)O[C@@H]2CO)c1,inactive
15,COCCNC(=O)C[C@@H]1CC[C@H]2[C@@H](COc3ccc(NC(=O)Nc4cccc(F)c4)cc3C(=O)N2C)O1,inactive
16,COc1ccccc1C#Cc1cnc2c(c1)C(=O)N([C@H](C)CO)C[C@@H](C)[C@@H](CN(C)S(=O)(=O)c1cn(C)cn1)O2,inactive
17,C[C@@H]1CN([C@@H](C)CO)C(=O)c2cc(NS(=O)(=O)c3ccc(F)cc3)ccc2O[C@@H]1CN(C)CC1CC1,inactive
18,C[C@@H]1CCCCO[C@H](CN(C)Cc2ccc(C(F)(F)F)cc2)[C@H](C)CN([C@@H](C)CO)C(=O)c2cc(NC(=O)Nc3ccc(C(F)(F)F)cc3)ccc2O1,active
19,CC(=O)OCC(=O)C1(O)CCC2C3CCC4=CC(=O)C=CC4(C)C3(F)C(O)CC21C (centres undefined),inactive
20,C[C@@H]1CN([C@H](C)CO)C(=O)CCCn2nncc2CO[C@H]1CN(C)Cc1cccc2c1OCCCO2,inactive
21,C[C@H](CO)N1C[C@H](C)[C@H](CN(C)S(=O)(=O)c2cccs2)Oc2c(NS(=O)(=O)c3ccccc3)cccc2C1=O,inactive
22,O=C(C[C@@H]1CC[C@@H]2NC[C@@H](O)COC[C@H]2O1)NCCN1CCCC1,inactive

row,Structure (SMILES),cytotoxicity call
1,C[C@@H]1CN([C@@H](C)CO)C(=O)c2cccc(NC(=O)Nc3ccc(C(F)(F)F)cc3)c2O[C@@H]1CN(C)C(=O)Nc1cccc2ccccc12,active
2,COCC(=O)Nc1ccc2c(c1)C(=O)N(C)C[C@@H](OC)[C@@H](C)CN(Cc1cccc(F)c1)[C@@H](C)CO2,inactive
3,CO[C@@H]1CN(C)C(=O)c2cc(NS(C)(=O)=O)ccc2OC[C@@H](C)N(C(=O)C2CCOCC2)C[C@@H]1C,inactive
4,Cc1noc(C)c1S(=O)(=O)Nc1ccc2c(c1)C(=O)N([C@@H](C)CO)C[C@H](C)[C@H](CN(C)S(=O)(=O)c1cn(C)cn1)O2,inactive
5,C[C@H]1CN([C@@H](C)CO)C(=O)c2cc(NC(=O)Nc3ccc4c(c3)OCO4)ccc2O[C@@H]1CN(C)Cc1ccc(Cl)c(Cl)c1,inactive
6,O=C(O)c1cncnc1N1CCCC1,inactive
7,Cc1ccc(S(=O)(=O)Nc2ccc3c(c2)C(=O)N([C@@H](C)CO)C[C@H](C)[C@H](CN(C)Cc2ccc(C(=O)O)cc2)OCCCC[C@H](C)O3)cc1,inactive
8,COc1ccc2c3c([nH]c2c1)[C@@H](CO)N(CC1CCCC1)C[C@]13CCN(CC1)C(=O)Nc1cccc(c1)F,inactive
9,CC(C)NC(=O)N(C)C[C@@H]1OCCCC[C@@H](C)Oc2ccc(NC(=O)CCCCCC(=O)Nc3ccccc3N)cc2C(=O)N([C@H](C)CO)C[C@H]1C,inactive
10,C[C@H](CO)N1C[C@H](C)[C@H](CN(C)Cc2ccc(C(=O)Nc3ccccc3N)cc2)OCc2cn(nn2)CCCC1=O,inactive
11,COc1ccc(NC(=O)N(C)C[C@H]2OCCCC[C@H](C)Oc3ccc(NC(=O)c4ccccc4)cc3C(=O)N([C@H](C)CO)C[C@H]2C)cc1,inactive
12,C=CCNC(=O)[C@@H]1[C@H]2C(=O)O[C@H](c3ccccc3)[C@H](c3ccccc3)N2[C@H](c2ccc(OCCO)cc2)[C@@]12C(=O)Nc1ccc(C#CC3=CCCCC3)cc12,inactive
13,Cc1ccc(/C=N/N(C)C2=NCCN2)o1,inactive
14,COc1ccc(CN(C)C[C@H]2OCCCC[C@@H](C)Oc3ccc(NC(=O)c4ccccc4)cc3C(=O)N([C@H](C)CO)C[C@H]2C)cc1,inactive
15,COc1ccc(NC(=O)Nc2ccc3c(c2)C(=O)N([C@H](C)CO)C[C@H](C)[C@@H](CN(C)Cc2ccc(Cl)c(Cl)c2)OCCCC[C@H](C)O3)cc1,inactive
16,C[C@@H]1CN([C@H](C)CO)C(=O)c2c(c3ccccc3n2C)-c2ccccc2CO[C@@H]1CN(C)C(=O)Nc1ccc(-c2ccccc2)cc1,inactive
17,COc1ccc(NC(=O)N(C)C[C@H]2Oc3c(NC(=O)Nc4cccc5ccccc45)cccc3C(=O)N([C@@H](C)CO)C[C@@H]2C)cc1,active
18,C[C@H](CO)N1C[C@H](C)[C@@H](CN(C)C(=O)Nc2ccc(C(F)(F)F)cc2)Oc2ccc(NC(=O)Cc3ccccc3)cc2CC1=O,inactive
19,C[C@H]1CN([C@@H](C)CO)C(=O)c2cccc(NC(=O)Nc3ccc4c(c3)OCO4)c2O[C@H]1CN(C)Cc1ccc(Oc2ccccc2)cc1,inactive
20,Cc1noc(C)c1NC(=O)Nc1cccc2c1O[C@@H](CN(C)C(=O)Nc1ccc(C(F)(F)F)cc1)[C@H](C)CN([C@H](C)CO)C2=O,inactive
21,C[C@@H]1CN([C@@H](C)CO)C(=O)Cc2cc(NC(=O)Nc3cccc4ccccc34)ccc2O[C@H]1CN(C)CC1CCCCC1,inactive
22,C[C@@H]1CN([C@H](C)CO)C(=O)c2cc(NC(=O)C3CCCCC3)ccc2O[C@@H](C)CCCCO[C@@H]1CN(C)C(=O)Nc1cccc2ccccc12,active

row,Structure (SMILES),cytotoxicity call
1,C[C@@H]1CCCCO[C@@H](CN(C)Cc2ccc(C(F)(F)F)cc2)[C@@H](C)CN([C@H](C)CO)C(=O)c2cc(NS(C)(=O)=O)ccc2O1,inactive
2,C[C@@H]1CN([C@H](C)CO)C(=O)Cc2cc(NS(C)(=O)=O)ccc2O[C@@H]1CN(C)Cc1ccc(C(F)(F)F)cc1,inactive
3,C=CC[C@@H](CC(=O)N[C@H](CO)Cc1ccccc1)C(=O)NC[C@@H](OC(=O)[C@@H](CC=C)Cc1ccc(F)cc1)c1ccccc1,inactive
4,C[C@@H]1CN([C@H](C)CO)C(=O)c2cc(NC(=O)Nc3ccc4c(c3)OCO4)ccc2O[C@@H]1CN(C)Cc1ccc(C(=O)Nc2ccccc2N)cc1,inactive
5,Cc1ccc(S(=O)(=O)Nc2ccc3c(c2)C(=O)N([C@@H](C)CO)C[C@H](C)[C@@H](CN(C)C(=O)NC2CCCCC2)OCCCC[C@H](C)O3)cc1,inactive
6,CO[C@@H]1[C@@H](OC(=O)c2ccc(C)[nH]2)[C@@H](O)[C@@H](Oc2ccc3c(c2C)OC(=O)[C@H](NC(=O)c2[nH]cc(CC(=O)Nc4cc5ccc(O[C@@H]6OC(C)(C)[C@H](OC)[C@@H](OC(=O)c7ccc(C)[nH]7)[C@H]6O)c(C)c5oc4=O)c2C)C3)CC1(C)C,active
7,O=C(N[C@@H](c1ccc(-c2ccccc2)cc1)c1cnccn1)C1CCN(CCCOc2ccccc2)CC1,inactive
8,COCCOC(=O)N1C(=O)[C@@]2(c3cc(C#CC4(O)CCCCCC4)ccc31)[C@H](C(=O)N1CCCCCCC1)[C@H]1C(=O)O[C@H](c3ccccc3)[C@H](c3ccccc3)N1[C@@H]2c1ccc(OCCO)cc1,inactive
9,C[C@@H]1CCCCO[C@H](CN(C)C(=O)CCC(F)(F)F)[C@H](C)CN([C@H](C)CO)C(=O)c2cc(NC(=O)CCC(F)(F)F)ccc2O1,inactive
10,Cc1oc(C(C)(C)C)cc1C(=O)Nc1ccc(C(C)C)cc1,inactive
11,C[C@H]1CN([C@@H](C)CO)C(=O)c2cc(NC(=O)Nc3ccc(C(F)(F)F)cc3)ccc2O[C@@H]1CN(C)Cc1ccccc1,inactive
12,COc1ccccc1C#Cc1ccc2c(c1)O[C@@H](CN(C)C(C)=O)[C@@H](C)CN([C@H](C)CO)S2(=O)=O,inactive
13,COc1ccc(CN(C)C[C@@H]2OCCCC[C@H](C)Oc3ccc(NC(=O)Nc4ccc(C(F)(F)F)cc4)cc3C(=O)N([C@H](C)CO)C[C@@H]2C)cc1,active
14,C[C@@H]1CN([C@@H](C)CO)C(=O)Cc2cc(NC(=O)C3CCCCC3)ccc2O[C@H]1CN(C)Cc1ccc(C(=O)Nc2ccccc2N)cc1,inactive
15,C[C@@H]1CN([C@H](C)CO)C(=O)c2cc(NC(=O)Nc3ccc(F)cc3)ccc2O[C@H]1CN(C)Cc1ccc(C(F)(F)F)cc1,active
16,C[C@H](CO)N1C[C@H](C)[C@H](CN(C)S(=O)(=O)c2ccc(F)cc2)Oc2c(NC(=O)Nc3cccc4ccccc34)cccc2C1=O,active
17,COc1ccc2c3c(n(c2c1)C)[C@@H](CO)N(CC1CCOCC1)C[C@]13CCN(CC1)C(=O)c1cnccn1,inactive
18,C[C@H]1CN([C@@H](C)CO)C(=O)Cc2cc(NS(=O)(=O)c3ccc(Cl)cc3)ccc2O[C@H]1CN(C)Cc1ccc(C(F)(F)F)cc1,active
19,COc1ccc(S(=O)(=O)N(C)C[C@@H]2Oc3c(NS(=O)(=O)c4cn(C)cn4)cccc3C(=O)N([C@@H](C)CO)C[C@@H]2C)cc1,inactive
20,Cc1noc(C)c1NC(=O)Nc1ccc2c(c1)C(=O)N([C@H](C)CO)C[C@@H](C)[C@@H](CN(C)Cc1ccc(Cl)c(Cl)c1)OCCCC[C@H](C)O2,active
21,C[C@@H]1CCCCO[C@H](CN(C)Cc2ccc(Cl)c(Cl)c2)[C@@H](C)CN([C@@H](C)CO)C(=O)c2cc(NS(=O)(=O)c3ccc(Cl)cc3)ccc2O1,active
22,COc1nc(=NC(=O)NS(=O)(=O)Nc2cccc3cccnc23)nc(OC)[nH]1,active
